# Results taken from PubChem BioAssay (NCI).
# About 83,000 compounds went through this panel and 20% of them were active in at least one assay; those are over-represented in the sample as a whole.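 Note: values are percent growth. 100 is the growth of untreated cells, values between 100 and 0 indicate rising inhibition; between -100 and 0 indicates cell death.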 Values without a mark were called inactive. The source made the active and inactive calls. The calls were made as follows: active = growth percent below 10; inactive = the rest.
# Experiments:
# Assay in all cases: NCI-60 one-dose screen, 48 h (100 = growth as untreated, 0 = no growth, -100 = all killed)
# Settings in all cases: 10 µM unless noted
# RPMI-8226 leukemia = tested on: RPMI-8226 leukemia
# OVCAR-8 ovarian = tested on: OVCAR-8 ovarian
# OVCAR-5 ovarian = tested on: OVCAR-5 ovarian
# OVCAR-4 ovarian = tested on: OVCAR-4 ovarian
# SK-OV-3 ovarian = tested on: SK-OV-3 ovarian
# IGROV1 ovarian = tested on: IGROV1 ovarian
# OVCAR-3 ovarian = tested on: OVCAR-3 ovarian
# HS 578T breast = tested on: HS 578T breast
# NCI/ADR-RES ovarian = tested on: NCI/ADR-RES ovarian
SMILES,growth (RPMI-8226 leukemia),growth (OVCAR-8 ovarian),growth (OVCAR-5 ovarian),growth (OVCAR-4 ovarian),growth (SK-OV-3 ovarian) [%],growth (IGROV1 ovarian),growth (OVCAR-3 ovarian),growth (HS 578T breast),growth (NCI/ADR-RES ovarian)
COC(=O)c1c[n+]([O-])ccc1OC,111%,110%,117%,123%,106,107%,113%,109%,105%
CCCCCCCCCC[N+](C)(C)C,1.86% (active),18.3%,9.16% (active),23%,56.2,-37.8% (active),5.8% (active),26.5%,94.4%
COc1ccc(C2=C/C(=C\c3ccc(Cl)cc3)C(=O)NN2C(=S)NN)cc1,86.5%,94.2%,112%,90%,89.5,107%,111%,96.6%,94.5%
Cc1c(CN(C)C)cc(C(C)C)cc1C(C)C,94.5%,106%,115%,98.8%,112,119%,120%,124%,104%
CCCCCCCCCC(C)NC(=O)CCl (centres undefined),97.6%,88.3%,107%,89.4%,103,25.6%,89.3%,102%,101%
c1ccc(C(=NNc2nc3ccccc3o2)c2ccccn2)nc1,6.05% (active),18.7%,37.5%,21.8%,13.8,16.3%,16.5%,44.2%,-3.58% (active)
O=C(NCCCl)Nc1nccnc1OCc1ccc(F)cc1,96.4%,101%,96.6%,104%,93.1,107%,117%,115%,104%
Oc1ccc(Br)cc1/C=N/NC(=S)NC12CC3CC(CC(C3)C1)C2,-21.3% (active),-31.3% (active),46.9%,36.9%,39.7,5.57% (active),-26.5% (active),,-3.63% (active)
C=C[C@]1(C)C=C2C(=O)[C@@]3(O)OC[C@@]4(CCCC(C)(C)C43O)C2(O)C(O)C1 (some centres undefined),15.2%,58.3%,120%,24.4%,104,107%,16.3%,90.3%,60.9%
O=C(NC(=S)NNC(=S)NNc1ccccc1)c1ccccc1,19.8%,20.9%,59.7%,84.8%,89.9,33.4%,71.6%,15.2%,75.4%
COc1ccc(C(=O)c2no[n+]([O-])c2C(=O)c2ccc(OC)cc2)cc1,-68.1% (active),,89.8%,-68.5% (active),113,,-100% (active),108%,96.2%
CC(C)C(=O)c1ccc(Cl)s1,,102%,105%,90.5%,,96.2%,106%,100%,104%
O=C1C(Cl)=C(SC2=NCCN2)C(=O)c2ccccc21,,65.8%,97.4%,80.5%,93.5,49.9%,46.8%,93.1%,86.8%
Cc1ccc(S(=O)(=O)Nc2cccc(Cn3c(=O)[nH]c4ccc(Oc5ncccn5)cc4c3=O)c2)cc1,61.2%,90.8%,86.7%,90.5%,81.2,57.8%,,89.3%,93.3%
Cn1c2ccccc2c2ccccc21,94.3%,98.3%,107%,105%,102,102%,107%,,101%
COc1cc([C@@H]2c3cc4c(cc3[C@H](O)[C@H]3COC[C@@H]23)OCO4)cc(OC)c1OC,,98.9%,101%,85.8%,98.3,71.1%,56.8%,,64.9%
COc1cc(-c2nc(/C=C3/C(=O)Nc4ccccc43)c3ccccn23)cc(OC)c1OC,,32.8%,82.9%,76.4%,74.2,51.6%,-8.37% (active),76.9%,47.2%
CCC(C)(C)c1ccc(OCCCCCCN2CCN(c3ccc(C)c(Cl)c3)CC2)cc1,59.7%,98.7%,97.6%,74.5%,,,58.3%,,85%
C=C1CCC2C3(C)COC(c4ccccc4)OC3CCC2(C)C1C/C=C1/C(=O)OCC1O (centres undefined),,,117%,66.6%,,59.2%,,,51.5%
CCCCN(CCCC)c1ccc(C(=O)O)cc1,102%,105%,108%,101%,,99.3%,106%,109%,106%
CC(=N\N=C(N)N)/C(=N/N=C(N)N)c1ccccc1,91.7%,83.1%,96.1%,79.2%,102,91.4%,97.9%,,90.2%
CCOP1(=O)CC(C)=C(Cl)C(P(=O)(O)O)C1 (centres undefined),81.9%,91.8%,94.8%,94.5%,,,113%,107%,96.1%
O=C(CN1CCN(c2cccc(Cl)c2)CC1)N1CCN(c2nnc(-c3ccc(Cl)cc3)c(-c3ccc(Cl)cc3)n2)CC1,-33.5% (active),,96.3%,76.8%,105,,72.6%,61.9%,70.6%
OCCN1CCN(CC/C=C2/c3ccccc3Sc3ccc(C(F)(F)F)cc32)CC1,,88.5%,82.4%,66.5%,73.1,55.8%,80%,67.7%,76.1%
COc1cc(/C=C/C(=O)c2ccc(F)cc2)ccc1OCCCCOc1cc2c(cc1OC)C(=O)N1CCCC1C=N2 (centres undefined),-27.4% (active),8.79% (active),-4.68% (active),-11% (active),10.7,,-28.8% (active),6.29% (active),27.1%

SMILES,growth (RPMI-8226 leukemia),growth (OVCAR-8 ovarian),growth (OVCAR-5 ovarian),growth (OVCAR-4 ovarian),growth (SK-OV-3 ovarian) [%],growth (IGROV1 ovarian),growth (OVCAR-3 ovarian),growth (HS 578T breast),growth (NCI/ADR-RES ovarian)
CC(Br)c1nc2ccccc2cc1C(N)=O (centres undefined),100%,112%,108%,109%,95.3,108%,105%,,109%
COc1ccc(/C=N/c2cc(C(C)(C)C)nn2-c2ccccc2)cc1,,97%,113%,109%,,125%,125%,107%,118%
COc1cccc(CNC(=O)c2cccc(C3CC(=O)c4c(cc(OC)c(OC)c4OC)O3)c2)c1 (centres undefined),32.9%,67.1%,89.1%,78.3%,81.7,46.5%,,102%,41.7%
COc1ccc(C(=O)CN2C(=O)NC(c3ccccc3)(c3ccccc3)C2=O)cc1,,95.2%,98.7%,99.8%,102,115%,107%,89.3%,102%
COc1cc(-c2nn(-c3ccc(NC(=O)Nc4ccc(Cl)c(C(F)(F)F)c4)cc3)cc2-c2ccncc2)ccc1Cl,,8.56% (active),25%,23.1%,10.7,25.9%,10.9%,,-1.19% (active)
COc1ccc(NC(=O)/C=C(C)/C=C/C=C(C)/C=C/C2=C(C)CCCC2(C)C)cc1,43.9%,37%,94.8%,80.1%,86.2,,66.5%,87.9%,80.1%
Cc1c(C(N)=O)sc2c1c(=O)n(Cc1ccccc1)c1nnc(S(C)(=O)=O)n21,,,135%,64.5%,103,106%,79.6%,87.5%,100%
COC(=O)c1cc(=O)nc(N/N=C/c2ccccc2O)s1,87.9%,97.5%,104%,50.8%,,88.6%,88.6%,108%,89.3%
COc1cc2cc3cc4cc(OC)c(OC)cc4c(C)[n+]3cc2cc1OC (tested in a mixture with another compound),43%,76.2%,104%,83.8%,107,,65.9%,90.1%,93.1%
COc1ccc(-c2nc(SCC(C)C)nc(Nc3ccc(C)cc3)c2C#N)cc1,73.2%,72.3%,86.4%,-50.4% (active),73.7,59.5%,,42.6%,72.7%
O=C(Nc1cccc(Cn2c(=O)[nH]c3ccc(Oc4ncccn4)cc3c2=O)c1)c1cccc(F)c1,52.3%,78.7%,96.1%,73.9%,,78.2%,84.1%,92.8%,104%
COc1cc(OC)c(NC(=O)n2ncc3cc(Nc4ncnc5ccccc45)ccc32)cc1Cl,101%,110%,74.2%,99.8%,,56.4%,91.3%,112%,97.3%
C/C=C(/C)C(=O)OC1C=C(CO)C(=O)C(OC(=O)C(C)(O)C(C)Cl)C1C(C)C (centres undefined),-33.5% (active),3.78% (active),-43.2% (active),14.1%,,-29.7% (active),-41.4% (active),30.7%,9.46% (active)
O=C(Cc1ccccc1[N+](=O)[O-])c1ccc2c(c1)OCO2,,104%,104%,102%,90.1,114%,103%,93.3%,106%
CCCCCC(=C/c1ccccc1)/C=N/N=C(N)N,,,58.8%,31.7%,76.9,-63.3% (active),,,41.7%
CC(=O)N(N=O)c1ccc([N+](=O)[O-])cc1Cl,17.2%,66.1%,88.5%,55.5%,66.9,67.7%,44.5%,,64.5%
COc1cc2cn3c4ccc(O)cc4[nH]c(=O)c3c2cc1OC,-2.13% (active),0.127% (active),30%,,,-3.23% (active),-13.9% (active),-11.2% (active),24.7%
COc1ccc2c(N)ncc(C#Cc3cc(C(=O)Nc4ccc(CN5CCN(C)CC5)c(C(F)(F)F)c4)cnc3C)c2c1,-45.1% (active),-34.7% (active),-21.6% (active),0.668% (active),24.5,-71.6% (active),,30%,16%
CC[C@@H](C)/C=C(C)/C=C/C(=O)c1c(O)c(-c2ccc(OC(=O)[C@@]34CC[C@@](C)(C(=O)O3)C4(C)C)cc2)cn(O)c1=O,,20.4%,55.7%,,28.3,-18.6% (active),30.1%,57.2%,3.91% (active)
O=C(N/N=C/c1ccccc1Cl)c1cccc2ccccc12,,82.2%,104%,103%,98.6,106%,110%,95.6%,107%
CCN(CC)CCNc1ncnc2c1cnn2-c1ccc(Cl)cc1,96.7%,,89.6%,90.6%,99.7,,63.1%,77.5%,91.4%
O=C(/C=C/c1ccc(Cl)cc1)c1ccc(Cl)cc1,13.7%,106%,104%,106%,104,88.1%,89.7%,,99.3%
CC(C)(C)OC(=O)N1C/C(=C\c2ccccc2)C(=O)/C(=C/c2ccccc2)C1,31%,96.5%,86.5%,97.9%,95.2,95.5%,,102%,98.9%
Nc1cc2c(cc1Br)[nH]c(=O)c1ccccc12,,39.9%,94%,24.8%,62.4,19%,2.99% (active),73.3%,63%
NC(N)=Nc1ccc(/C=C2\C=Cc3ccccc32)cc1,,71.7%,80.7%,77.7%,78.6,51.2%,72.9%,81.3%,80.9%
